# Laboratory results reported in PubChem BioAssay AID1259343 (VanderVen Lab, College of Veterinary Medicine, Cornell …, 2017).
# About 2,900 (47%) of roughly 6,200 compounds were called active. Cut-off read from the data, not from the text of the source: active = inhibition above about 50%; inactive = the rest. The set was probably picked from earlier hits. The list shows a part of the results.
# Test: Mycobacterium tuberculosis growth inhibition, primary screen (AID 1259343)
# Conditions: inhibition: at 10 µM, stronger effect = higher value; outcome: 10 uM
row,Structure (SMILES),inhibition
1,O=S(=O)(Nc1cc(F)ccc1F)c1cc(Cl)cc(Cl)c1,64.2% (active)
2,CCCCCCSc1s[nH]c(=O)c1C#N,inactive
3,COCCN(CC(=O)N(Cc1ccc(F)cc1)Cc1ccco1)C(=O)N(C)C,22.5% (inactive)
4,O=C(O)c1ccc(F)c(COc2ccc(F)cc2)c1,18.4% (inactive)
5,Cc1[nH]n(-c2ccccc2)c(=O)c1N=Nc1c(C)n(C)n(-c2ccccc2)c1=O,94.3% (active)
6,C#Cc1ccc(CN2CCC(C(=O)Nc3ccc(Oc4ccccc4)nc3)CC2)cc1,-2.94% (inactive)
7,Cc1csc(NC(=O)C(C)Oc2cccc(Cl)c2)n1 (configuration not stated),81.2% (active)
8,COc1ccc(-c2nn3c(nc2=O)-c2ccccc2NC3C(C)C)cc1 (configuration not stated),inactive
9,O=C(O)CC1SC(=NN=C2c3ccccc3-c3ccccc32)NC1=O (configuration not stated),24.2% (inactive)
10,CC(C)c1ccc(NC(=O)CCN2CCN(CC3CCCO3)CC2)cc1 (configuration not stated),83.5% (active)
11,N#Cc1ccc(CNc2cccc(Br)c2)c(F)c1,-12.4% (inactive)
12,CCC(C)(C)c1ccc(Oc2ccc(N)cc2)cc1,21.9% (inactive)
13,O=C1NC(=NN=Cc2cccnc2)SC1Cc1ccc(SC(F)F)cc1 (configuration not stated),35.2% (inactive)
14,Cc1cc2ncn(CCCOc3ccccc3)c2cc1C,36.7% (inactive)
15,Cc1cc(C)c(CNC(=O)c2ccc3ccccc3n2)c(=O)[nH]1,70.6% (active)
16,Fc1cccc(NCCc2ccc(-n3cccn3)cc2)n1,67.5% (active)
17,NC(Cc1ccc(F)cc1)c1csc(Nc2cc(Oc3ccccc3)ncn2)n1 (configuration not stated),54.2% (active)
18,Cc1nc(-n2nc(C3CC3)cc2NC(=O)c2ccccc2Cl)[nH]c(=O)c1C,80.4% (active)
19,CC(O)CN1CCN(C(=O)c2cc(Cl)c(Cl)n2C)CC1 (configuration not stated),-16.4% (inactive)
20,c1cnc(NCc2cccnc2N2CCc3ccccc3C2)nc1,36.6% (inactive)
21,N#CC(C#N)=Cc1ccc(-c2ccc(SC(F)F)cc2)o1,-10.2% (inactive)
22,O=C(CN1CCCc2cc(F)ccc21)NCc1ccco1,44% (inactive)
23,CC(CNC(=O)CCc1nnc(CCC2CCCCC2)o1)c1ccccc1 (configuration not stated),57.9% (active)

row,Structure (SMILES),inhibition
1,O=c1c2ccccc2[nH]c(=S)n1C1CCCC1,90.2% (active)
2,COC(=O)c1ccc(CSc2ncnc3c2nnn3Cc2ccccc2)o1,26.9% (inactive)
3,COc1cccc(-c2cc3c(Nc4ccc5c(c4)OCO5)nccc3n2C)c1,85.6% (active)
4,Cc1cccc(-c2ccc(NC(=O)C3CCN(Cc4cnc(N(C)C)s4)CC3)cc2)c1,88.2% (active)
5,c1ccc(-c2nc3cc4ccccc4cc3[nH]2)nc1,17.5% (inactive)
6,O=C(CC12CC3CC(CC(C3)C1)C2)N=C1N=C2C=CC=CN2Cc2ccccc21,-15.7% (inactive)
7,CC(C)c1ccc(-n2nnnc2SCC(N)=O)cc1,32.2% (inactive)
8,Cc1ccc2c(=O)c(-c3cccc(C(F)(F)F)c3)coc2c1,57.7% (active)
9,CCSc1nnc(NC(=O)Cc2ccccc2Cl)s1,95.5% (active)
10,CC(=NNc1ccc(C(F)(F)F)cn1)c1ccc2c(c1)Nc1ccccc1S2,-55.5% (inactive)
11,S=C(Nc1ccccn1)NC1CC2CCC1C2 (configuration not stated),97.7% (active)
12,Clc1cccc(Cl)c1OCCOc1cccc2cccnc12,94.7% (active)
13,CN1CC(CNC(=O)OCc2ccccc2)CC2c3cccc4c3c(cn4C)CC21 (configuration not stated),96.7% (active)
14,COc1ccc(-c2nn(-c3ccccc3)cc2CN2CCN(c3cnccn3)CC2)c(F)c1,62.9% (active)
15,C(=Nn1c(-c2ccccc2)csc1=NCc1ccccc1)c1cccnc1,28.2% (inactive)
16,CCN1CCN(c2cc3c(cc2F)c(=O)c(C(=O)O)cn3C2CC2)CC1,99.3% (active)
17,CC(C)(C(=O)Nc1ccc(F)cc1)c1ccc2c(c1)OCCO2,57.4% (active)
18,Cc1ccc(C(=O)OC(C)CN2CCN(C)CC2)cc1 (configuration not stated),-10.1% (inactive)
19,CS(=O)(=O)Nc1ccc(/C=C/C(=O)NCCc2cccc(F)c2)cc1,52.3% (active)
20,COc1ccccc1C(C)(C)C(=O)n1nc(C(F)(F)F)nc1N,7.93% (inactive)
21,COC(=O)C1CCC2C3CC=C4CC(O)CCC4(C)C3CCC12C (configuration not stated),79.9% (active)
22,CCN1C(=Cc2cc(C)[n+](C3CCCCC3)c(C)c2)Sc2ccccc21,-19.4% (inactive)
23,OC1(c2ccccc2)CC(=NC2=NN(c3ccccc3)CC2)C=C1c1ccccc1 (configuration not stated),84% (active)

row,Structure (SMILES),inhibition
1,CC1CCCN(S(=O)(=O)NCc2ccccc2Cl)C1 (configuration not stated),-12.8% (inactive)
2,CCn1nnc2c(=O)n(CC(=O)c3ccc(OC)cc3)cnc21,77.2% (active)
3,O=C(NCc1ccccn1)Nc1cc(F)c(N2CCCC2)c(F)c1,38.7% (inactive)
4,O=S(=O)(NCCCCOc1ccc(Cl)cc1)c1cccc(F)c1,88.5% (active)
5,CCn1c(=S)[nH]c2sc3c(c2c1=O)CCCC3,38.1% (inactive)
6,Cc1nc(-n2nc(C3CC3)cc2NC(=O)c2ccccc2F)[nH]c(=O)c1C,-15.9% (inactive)
7,CCC(C)(C)C1CCC2(CC1)NCCc1c2[nH]c2ccccc12 (configuration not stated),0.19% (inactive)
8,Nc1ncc([N+](=O)[O-])c(Sc2nc3ccccc3s2)n1,-52.4% (inactive)
9,O=C(Nc1cccc(-c2cccc(Cl)c2)c1)C1CCN(C(=O)CCn2cnnn2)CC1,90.2% (active)
10,Cc1ccc(C)c2sc(OC3CCN(S(=O)(=O)c4cccnc4)CC3)nc12,31.8% (inactive)
11,C#CCN(CC=C)Cc1nc(-c2ccc(Cl)cc2)oc1C,14.8% (inactive)
12,CCN1C(=O)SC(Nc2ccc(C)c(Cl)c2)C1=O (configuration not stated),96.3% (active)
13,O=C(Cn1nnc(-c2ccccc2Cl)n1)Nc1ccc(I)cc1,32.1% (inactive)
14,CCOC(=O)C1(Cc2ccc(Cl)cc2)CCN(C(=O)Nc2ccc(Cl)cc2C)CC1,1.06% (inactive)
15,COCc1cccc(C(=O)Nc2nc(C3CC3)cs2)c1,5.98% (inactive)
16,COc1cccc(-c2cc(CC(=O)N3c4ccccc4CC3C)no2)c1 (configuration not stated),38.3% (inactive)
17,CCCc1cc(=O)[nH]c(-n2nc(C)cc2NC(=O)c2cccc(Br)c2)n1,101% (active)
18,Cc1ccccc1CCNC(=O)Cn1c(-c2cccs2)n[nH]c1=S,1.7% (inactive)
19,CC(C)(C)OC(=O)c1cccc(NC2Cc3ccccc3C2)c1,29.1% (inactive)
20,Cc1cc(=O)[nH]c(-n2nc(-c3cccs3)cc2NC(=O)c2ccccc2C)n1,98.2% (active)
21,CN(CC(O)COCc1ccc2c(c1)OCO2)c1ncc(C(F)(F)F)cc1Cl (configuration not stated),78% (active)
